Data from PubChem BioAssay (EPA / NIEHS).
Calls of active or inactive are those of the source. How the source made its calls: active means hit-call score of the fitted dose curve at least 0.9, where 1 is the maximum; inactive means score below 0.9.

Legend:
[1] = ATG_GLI_CIS: Attagene CIS-FACTORIAL HepG2 Assay for human Zinc Finger Protein GLI1 (AID 2282945); conditions: HepG2, Attagene cis-factorial reporter mRNA, GLI element; actives raise or lower the signal
How it was run: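 HepG2 cells transiently transfected with cis-promoter multiplexed reporter units report endogenous transcription factor activity. After 24 h chemical exposure, reporter mRNA was quantified by RT-PCR, 6-FAM labelling, HpaI digestion and capillary electrophoresis, with bidirectional fitting against DMSO.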

[2] = biological target: Bile acid receptor (Homo sapiens) (UniProt Q96RI1); assay: ATG_IR1_CIS: Attagene CIS-FACTORIAL HepG2 Assay for human Nuclear Receptor Subfamily 1 Group H Member 4 (NR1H4), IR1 submotif (AID 2282946); conditions: IR1 reporter transcription, actives raise or lower the signal
Bile acid receptor (Homo sapiens), sequence (Q96RI1 whole entry, looked up): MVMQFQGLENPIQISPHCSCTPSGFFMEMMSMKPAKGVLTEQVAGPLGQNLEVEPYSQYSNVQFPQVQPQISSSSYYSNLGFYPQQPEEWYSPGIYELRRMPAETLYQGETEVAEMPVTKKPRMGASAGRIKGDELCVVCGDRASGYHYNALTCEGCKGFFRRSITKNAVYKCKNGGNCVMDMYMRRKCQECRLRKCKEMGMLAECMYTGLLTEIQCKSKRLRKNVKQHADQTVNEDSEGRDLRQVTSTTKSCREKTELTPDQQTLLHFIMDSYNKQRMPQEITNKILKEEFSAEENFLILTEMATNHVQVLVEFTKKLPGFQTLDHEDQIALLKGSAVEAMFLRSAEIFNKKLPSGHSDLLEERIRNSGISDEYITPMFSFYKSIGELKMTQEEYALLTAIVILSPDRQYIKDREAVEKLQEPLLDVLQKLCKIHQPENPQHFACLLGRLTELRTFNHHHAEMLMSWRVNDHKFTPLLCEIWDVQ
How it was run: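 Transient MRTU transfection, HepG2; 24 h dosing; RNA → RT-PCR → 6-FAM primer extension → HpaI digest → capillary electrophoresis fluorescence. Gain/loss of signal fitted relative to DMSO.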

[3] = ATG_ISRE_CIS: Attagene CIS-FACTORIAL HepG2 Assay for human Interferon Regulatory Factor 1 (IRF1) binding to an Interferon-Stimulated Response Element (ISRE) (AID 2282948); conditions: HepG2 ISRE cis-reporter (Attagene), mRNA transcription readout; actives raise or lower the signal
How it was run: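 Transfected HepG2 (multiple reporter transcription units, cis elements) dosed 24 h. RNA → oligo(dT) RT → PCR → 6-FAM primer extension → HpaI → CE. DMSO = negative control/baseline.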

[4] = ATG_M_32_CIS: Attagene CIS-FACTORIAL HepG2 Assay for M32 Transcription Factor (Internal Marker) (AID 2282949); conditions: HepG2 Attagene cis-factorial M32 reporter, mRNA; actives raise or lower the signal;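 further: background control marker of the multiplexed CIS panel rather than a real target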
How it was run: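 Fluorescent capillary electrophoresis peaks of HpaI-digested, FAM-labelled RT-PCR reporter products give the signal. Source: transiently transfected human liver HepG2 cells, 24 h after chemical dosing; bidirectional fitting against DMSO.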

[5] = ATG_M_06_CIS: Attagene CIS-FACTORIAL HepG2 Assay for M06 Transcription Factor (Internal Marker) (AID 2282950); conditions: HepG2 Attagene CIS-FACTORIAL M06 internal marker reporter; actives raise or lower the signal
How it was run: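 Read-out is fluorescence of labelled reporter cDNA fragments resolved by capillary electrophoresis after RT-PCR. Cells: HepG2 carrying transfected cis-promoter reporter units, treated 24 h. Gain or loss of signal fitted relative to DMSO.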

[6] = biological target: Heat shock factor protein 1 (Homo sapiens) (UniProt Q00613); assay: ATG_HSE_CIS: Attagene CIS-FACTORIAL HepG2 Assay for human Heat Shock Transcription Factor 1 (HSE) (AID 2282953); conditions: HepG2 HSE cis-reporter, Attagene RNA transcription; actives raise or lower the signal
Heat shock factor protein 1 (Homo sapiens), sequence (Q00613 whole entry, looked up): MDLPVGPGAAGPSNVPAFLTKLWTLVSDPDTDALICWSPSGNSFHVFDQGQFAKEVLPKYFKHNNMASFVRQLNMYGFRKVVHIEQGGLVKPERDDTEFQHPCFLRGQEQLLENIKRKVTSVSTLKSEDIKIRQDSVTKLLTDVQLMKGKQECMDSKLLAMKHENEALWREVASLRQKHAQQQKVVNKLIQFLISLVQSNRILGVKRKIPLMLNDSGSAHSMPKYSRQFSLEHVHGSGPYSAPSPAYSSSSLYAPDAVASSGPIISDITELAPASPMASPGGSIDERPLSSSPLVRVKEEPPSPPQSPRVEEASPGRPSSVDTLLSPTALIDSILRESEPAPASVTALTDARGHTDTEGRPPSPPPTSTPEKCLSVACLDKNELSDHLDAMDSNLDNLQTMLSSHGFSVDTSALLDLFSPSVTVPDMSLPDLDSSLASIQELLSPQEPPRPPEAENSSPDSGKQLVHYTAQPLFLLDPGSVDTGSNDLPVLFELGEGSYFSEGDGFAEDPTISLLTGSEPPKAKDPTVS
How it was run: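 HepG2, transient MRTU transfection, cis-promoter reporters (endogenous TF activity). 24 h compound. RNA → oligo(dT) RT → PCR → 6-FAM primer extension → HpaI cut → CE. Bidirectional fit vs DMSO.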

[7] = ATG_MRE_CIS: Attagene CIS-FACTORIAL HepG2 Assay for human Metal Responsive Element (MRE) (AID 2282954); conditions: HepG2 MRE cis-reporter transcription, Attagene multiplex; actives raise or lower the signal
How it was run: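 Step one: transfect HepG2 with cis-regulated reporter units. Step two: dose 24 h. Step three: isolate RNA, RT-PCR, 6-FAM label, HpaI digest, capillary electrophoresis. Fit bidirectionally to DMSO.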

[8] = biological target: Paired box protein Pax-6 (Homo sapiens) (UniProt P26367); assay: ATG_Pax6_CIS: Attagene CIS-FACTORIAL HepG2 Assay for human Paired Box 6 (PAX6) (AID 2282956); conditions: HepG2 CIS-FACTORIAL PAX6 reporter transcription, RNA readout; actives raise or lower the signal
Paired box protein Pax-6 (Homo sapiens), sequence (P26367 whole entry, looked up): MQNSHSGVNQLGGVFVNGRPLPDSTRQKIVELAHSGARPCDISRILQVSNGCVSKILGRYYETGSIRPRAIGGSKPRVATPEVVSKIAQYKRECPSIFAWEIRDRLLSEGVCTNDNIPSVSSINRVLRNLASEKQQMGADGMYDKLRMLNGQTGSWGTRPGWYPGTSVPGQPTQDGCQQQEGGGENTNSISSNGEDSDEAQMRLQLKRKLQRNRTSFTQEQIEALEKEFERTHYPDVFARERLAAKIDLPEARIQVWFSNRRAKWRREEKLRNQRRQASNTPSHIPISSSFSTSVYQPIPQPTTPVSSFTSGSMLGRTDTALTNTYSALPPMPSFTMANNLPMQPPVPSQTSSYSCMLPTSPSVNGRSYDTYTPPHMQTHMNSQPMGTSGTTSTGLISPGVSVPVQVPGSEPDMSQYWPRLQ
How it was run: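 Transient MRTU transfection of HepG2 → compound exposure 24 h → TriZol RNA, oligo(dT) RT → PCR, 6-FAM primer extension, HpaI cut → capillary electrophoresis; activity fitted both directions against DMSO.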

[9] = ATG_PPRE_CIS: Attagene CIS-FACTORIAL HepG2 Assay for human Peroxisome Proliferator-activated Response Element (PPRE) (AID 2282958); conditions: HepG2 PPRE cis-element reporter, Attagene transcription factor profiling; actives raise or lower the signal
How it was run: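 Measured endpoint: PPRE-controlled reporter mRNA, detected by RT-PCR and capillary electrophoresis fluorescence, from transiently transfected HepG2 cells 24 h after dosing. Curves fitted in both directions using DMSO baseline.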

[10] = ATG_RORE_CIS: Attagene CIS-FACTORIAL HepG2 Assay for human RAR-related Orphan Receptor Element (RORE) (AID 2282959); conditions: HepG2 Attagene cis-factorial RORE reporter, mRNA; actives raise or lower the signal
How it was run: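 Transiently transfected HepG2 reporter cells were treated 24 h. Reporter transcripts were detected by RT-PCR and capillary electrophoresis, with bidirectional fitting against DMSO.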

[11] = ATG_Sox_CIS: Attagene CIS-FACTORIAL HepG2 Assay for human SRY-box transcription factor (SOX) (AID 2282960); conditions: HepG2 Attagene cis-factorial SOX reporter, mRNA; actives raise or lower the signal
How it was run: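 Gain- or loss-of-signal endpoint, fitted bidirectionally with DMSO as negative control. Based on reporter mRNA from transfected HepG2 cells harvested 24 h post-treatment and quantified via RT-PCR and capillary electrophoresis.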

[12] = biological target: Transcription factor Sp1 (Homo sapiens) (UniProt P08047); assay: ATG_Sp1_CIS: Attagene CIS-FACTORIAL HepG2 Assay for human Specificity Protein 1 (Sp1) (AID 2282961); conditions: HepG2 Sp1 cis-reporter transcription, actives raise or lower the signal
Transcription factor Sp1 (Homo sapiens), sequence (P08047 whole entry, looked up, the tested form may be a part): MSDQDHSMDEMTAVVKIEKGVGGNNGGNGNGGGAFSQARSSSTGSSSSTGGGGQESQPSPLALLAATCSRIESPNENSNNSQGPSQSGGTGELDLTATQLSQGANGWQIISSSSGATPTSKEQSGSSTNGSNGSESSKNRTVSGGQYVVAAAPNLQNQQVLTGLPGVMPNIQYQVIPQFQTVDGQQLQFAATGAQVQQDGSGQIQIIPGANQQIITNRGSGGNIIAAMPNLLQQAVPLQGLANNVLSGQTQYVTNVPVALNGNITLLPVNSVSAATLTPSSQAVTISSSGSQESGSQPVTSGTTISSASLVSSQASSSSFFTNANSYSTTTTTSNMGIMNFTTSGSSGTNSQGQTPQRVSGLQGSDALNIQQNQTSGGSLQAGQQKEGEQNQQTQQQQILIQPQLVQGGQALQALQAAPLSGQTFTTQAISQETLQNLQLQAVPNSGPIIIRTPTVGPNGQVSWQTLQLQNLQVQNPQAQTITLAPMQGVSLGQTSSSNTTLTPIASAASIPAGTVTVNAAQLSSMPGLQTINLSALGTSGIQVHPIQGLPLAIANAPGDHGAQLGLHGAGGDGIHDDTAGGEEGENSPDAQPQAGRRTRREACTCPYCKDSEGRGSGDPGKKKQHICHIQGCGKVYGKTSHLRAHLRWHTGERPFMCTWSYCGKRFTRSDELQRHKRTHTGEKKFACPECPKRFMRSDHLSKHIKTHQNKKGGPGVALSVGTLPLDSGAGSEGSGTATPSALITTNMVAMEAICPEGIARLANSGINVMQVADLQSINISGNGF
How it was run: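 Endpoint reflects endogenous Sp1 transcriptional activity, not an exogenous fusion protein: HepG2 cells with transfected cis-regulated reporters, 24 h dosing, RT-PCR/capillary electrophoresis mRNA read-out, DMSO-normalised bidirectional fit.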

[13] = ATG_SREBP_CIS: Attagene CIS-FACTORIAL HepG2 Assay for human Sterol Regulatory Element Binding (SREBP) (AID 2282962); conditions: HepG2 Attagene cis-factorial SREBP reporter, mRNA; actives raise or lower the signal
How it was run: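 Transfected HepG2 (cis-regulated reporter library, endogenous TFs) → compound 24 h → total RNA → oligo(dT) RT → reporter-specific PCR → FAM primer extension, HpaI cut → CE fluorescence. Fit bidirectional vs DMSO.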

[14] = biological target: Signal transducer and activator of transcription 3 (Homo sapiens) (UniProt P40763); assay: ATG_STAT3_CIS: Attagene CIS-FACTORIAL HepG2 Assay for human Signal Transducer and Activator of Transcription 3 (STAT3) (AID 2282963); conditions: HepG2, Attagene cis-factorial STAT3 reporter transcription; actives raise or lower the signal
Signal transducer and activator of transcription 3 (Homo sapiens), sequence (P40763 whole entry, looked up): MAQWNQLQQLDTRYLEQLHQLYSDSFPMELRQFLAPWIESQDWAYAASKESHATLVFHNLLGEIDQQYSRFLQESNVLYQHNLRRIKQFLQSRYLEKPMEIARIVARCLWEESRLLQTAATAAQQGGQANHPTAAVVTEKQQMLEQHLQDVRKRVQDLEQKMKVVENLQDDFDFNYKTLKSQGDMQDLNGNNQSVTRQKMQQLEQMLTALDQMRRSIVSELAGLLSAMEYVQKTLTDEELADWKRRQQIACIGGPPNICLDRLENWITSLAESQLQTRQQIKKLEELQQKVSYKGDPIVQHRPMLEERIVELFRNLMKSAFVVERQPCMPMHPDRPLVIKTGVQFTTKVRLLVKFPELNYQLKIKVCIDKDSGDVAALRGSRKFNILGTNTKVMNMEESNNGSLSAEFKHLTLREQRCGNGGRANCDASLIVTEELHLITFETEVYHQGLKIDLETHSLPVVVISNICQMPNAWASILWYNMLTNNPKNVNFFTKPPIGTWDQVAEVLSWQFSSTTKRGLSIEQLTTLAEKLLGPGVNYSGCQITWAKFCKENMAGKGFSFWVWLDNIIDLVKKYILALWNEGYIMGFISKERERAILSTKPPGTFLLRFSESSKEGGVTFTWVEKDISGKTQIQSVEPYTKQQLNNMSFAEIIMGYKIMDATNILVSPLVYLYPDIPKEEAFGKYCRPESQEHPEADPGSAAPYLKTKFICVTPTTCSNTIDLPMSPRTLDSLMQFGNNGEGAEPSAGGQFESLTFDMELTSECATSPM
How it was run: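 Transcript-level reporter assay. HepG2 transient MRTU transfection, 24 h exposure, fluorescence detection after RT-PCR and CE; DMSO baseline.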

[15] = ATG_TA_CIS: Attagene CIS-FACTORIAL HepG2 Assay for human TA Basal Promoter (AID 2282964); conditions: HepG2 Attagene CIS-factorial TA basal promoter reporter; actives raise or lower the signal
How it was run: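 Read-out: fluorescent reporter-transcript fragments resolved by capillary electrophoresis after RT-PCR and HpaI digestion. Source: HepG2 cells carrying transiently transfected multi-reporter cis constructs, treated 24 h. Endpoint fitted bidirectionally relative to DMSO.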

[16] = biological target: Hypoxia-inducible factor 1-alpha (Homo sapiens) (UniProt Q16665); assay: ATG_HIF1a_CIS: Attagene CIS-FACTORIAL HepG2 Assay for human Hypoxia Inducible Factor 1 (HIF1A) (AID 2282951); conditions: HepG2 Attagene cis-factorial HIF1a reporter transcription; actives raise or lower the signal
Hypoxia-inducible factor 1-alpha (Homo sapiens), sequence (Q16665 whole entry, looked up): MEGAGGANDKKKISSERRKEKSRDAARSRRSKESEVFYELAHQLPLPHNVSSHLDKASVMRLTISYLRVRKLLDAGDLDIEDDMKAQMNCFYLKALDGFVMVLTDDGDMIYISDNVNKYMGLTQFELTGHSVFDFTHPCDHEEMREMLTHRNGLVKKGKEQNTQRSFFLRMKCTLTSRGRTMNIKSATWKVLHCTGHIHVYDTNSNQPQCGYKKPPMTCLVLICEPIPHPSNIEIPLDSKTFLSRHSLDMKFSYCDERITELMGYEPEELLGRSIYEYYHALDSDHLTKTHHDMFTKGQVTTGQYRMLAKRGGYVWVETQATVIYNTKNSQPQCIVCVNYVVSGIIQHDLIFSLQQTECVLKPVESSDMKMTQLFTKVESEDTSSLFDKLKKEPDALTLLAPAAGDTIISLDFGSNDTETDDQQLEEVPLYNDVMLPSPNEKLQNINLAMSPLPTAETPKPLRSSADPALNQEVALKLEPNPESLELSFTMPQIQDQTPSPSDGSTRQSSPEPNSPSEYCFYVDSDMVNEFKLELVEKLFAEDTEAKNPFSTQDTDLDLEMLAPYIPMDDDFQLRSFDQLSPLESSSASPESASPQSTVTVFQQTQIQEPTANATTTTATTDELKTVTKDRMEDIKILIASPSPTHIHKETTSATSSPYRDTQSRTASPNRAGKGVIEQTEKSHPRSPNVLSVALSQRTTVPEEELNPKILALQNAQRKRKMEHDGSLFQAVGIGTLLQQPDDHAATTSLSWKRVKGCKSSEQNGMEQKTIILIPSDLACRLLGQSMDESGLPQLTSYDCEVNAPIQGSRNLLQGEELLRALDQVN
How it was run: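 Dosed 24 h, transfected HepG2 cells yielded total RNA whose reporter transcripts were RT-PCR-amplified and sized by capillary electrophoresis using fluorescent labelling; DMSO defined baseline, with gain and loss of signal both fitted.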

[17] = biological target: Hepatocyte nuclear factor 6 (Homo sapiens) (UniProt Q9UBC0); assay: ATG_HNF6_CIS: Attagene CIS-FACTORIAL HepG2 Assay for human Hepatocyte Nuclear Factor 6 (HNF6) (AID 2282952); conditions: HepG2 Attagene cis-factorial HNF6 reporter transcription; actives raise or lower the signal
Hepatocyte nuclear factor 6 (Homo sapiens), sequence (Q9UBC0 whole entry, looked up, the tested form may be a part): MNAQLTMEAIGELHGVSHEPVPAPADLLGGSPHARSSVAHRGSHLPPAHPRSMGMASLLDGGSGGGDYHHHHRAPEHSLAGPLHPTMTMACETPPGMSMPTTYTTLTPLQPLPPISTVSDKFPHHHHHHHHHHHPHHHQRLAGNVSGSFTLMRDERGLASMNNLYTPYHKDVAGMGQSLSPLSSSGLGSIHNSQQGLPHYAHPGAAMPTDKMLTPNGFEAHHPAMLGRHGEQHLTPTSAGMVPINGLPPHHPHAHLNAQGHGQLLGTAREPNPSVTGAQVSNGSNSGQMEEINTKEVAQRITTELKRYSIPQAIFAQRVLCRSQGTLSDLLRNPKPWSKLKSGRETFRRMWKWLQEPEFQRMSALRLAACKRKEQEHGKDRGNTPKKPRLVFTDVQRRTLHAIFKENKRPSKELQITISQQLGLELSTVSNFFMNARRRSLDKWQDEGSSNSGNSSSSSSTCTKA
How it was run: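 HepG2 cells transiently transfected with cis-element-driven multiplexed reporter units measuring endogenous transcription factor activity. After 24 h exposure, reporter mRNA quantified by RT-PCR, FAM-labelled fragments and capillary electrophoresis; bidirectional fitting versus DMSO.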

[18] = ATG_PBREM_CIS: Attagene CIS-FACTORIAL HepG2 Assay for human Phenobarbital-responsive Enhancer Module (PBREM) (AID 2282955); conditions: HepG2 PBREM cis-reporter, Attagene multiplexed transcription; actives raise or lower the signal
How it was run: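 Transfected liver-derived HepG2 cells exposed 24 h; PBREM reporter transcript quantified via RT-PCR and capillary electrophoresis, with activity in either direction referenced to DMSO.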

[19] = ATG_PXRE_CIS: Attagene CIS-FACTORIAL HepG2 Assay for human Pregnane X Receptor Element (PXRE) (AID 2282957); conditions: HepG2 Attagene CIS-FACTORIAL PXRE reporter, mRNA; actives raise or lower the signal
How it was run: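 HepG2 cells transiently transfected with cis-element-driven multiplexed reporter units; after 24 h chemical exposure, reporter mRNA measured by RT-PCR, 6-FAM labelling, HpaI digestion and capillary electrophoresis. Bidirectional fitting relative to DMSO.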

[20] = ATG_GRE_CIS: Attagene CIS-FACTORIAL HepG2 Assay for human Glucocorticoid Response Elements (GRE) (AID 2282947); conditions: HepG2 GRE cis-reporter, Attagene multiplex mRNA; actives raise or lower the signal
How it was run: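 Following 24 h chemical exposure of transiently transfected HepG2 cells, total RNA was reverse-transcribed and reporter cDNA amplified, fluorescently labelled and sized by capillary electrophoresis. Signal gain or loss was fitted relative to DMSO vehicle.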

Measured: AC50

CC(=O)c1ccc(S(=O)(=O)NC(=O)NC2CCCCC2)cc1
not listed: [16] | [17] | [18] | [19] | [20]
inactive: all other assays above

COc1ccc(C(=O)/C(Br)=C\C(=O)O)cc1
active: [16] 56.1 µM | [6] 174 µM | [7] 55.5 µM | [8] 57.1 µM | [10] 32.5 µM | [12] 59 µM
not listed: [3] | [9] | [11] | [20]
inactive: all other assays above

CC/C=C\C/C=C\C/C=C\CCCCCCCC(=O)OC
active: [2] 25.7 µM | [16] 34 µM | [6] 74.9 µM | [19] 7.37 µM | [10] 164 µM | [12] 128 µM
not listed: [11] | [15] | [17] | [18] | [20]
inactive: all other assays above

CC(CCC(=O)O)(c1ccc(O)cc1)c1ccc(O)cc1
active: [19] 27.5 µM
not listed: [9] | [14] | [16] | [20]
inactive: all other assays above

CCCCCCCCCC[N+](C)(CCCCCCCCCC)CCC[Si](OC)(OC)OC
inactive: [1] | [5] | [16] | [6] | [7] | [8] | [11] | [15]
active: [20] 18.4 µM | [3] 17.4 µM | [4] 20.2 µM | [17] 11 µM | [18] 19.3 µM | [19] 3.94 µM | [9] 19.9 µM | [10] 18.2 µM | [12] 21.1 µM | [13] 17 µM | [14] 18.1 µM

CC(C)(CO)C(O)C(=O)NCCCO (stereo not given)
not listed: [6] | [16] | [20]
inactive: all other assays above

O=C(O)CCC(=O)O
not listed: [3] | [18] | [20]
inactive: all other assays above
